# Source: PubChem BioAssay (NCATS)
# Records with an inconclusive call do not appear. Active and inactive are the calls of the source. Unless noted, the call rests on the fitted dose curve; in most records, active means well fitted curve in the direction sought with a large enough effect; inconclusive means small, poorly fitted or top-dose-only effect, or another doubt; inactive means no such curve, though single readings can be large; an effect the other way counts as inactive or inconclusive.
# How the values were obtained:
# [1] = qHTS to identify inhibitors of the type 1 interferon - major histocompatibility complex class I in skeletal muscle: primary screen against the NCATS Mechanism Interrogation Plate v5.0 (MIPE) Libary (AID 1347411); further: nearly all actives have a fitted effect of over 65% in size; further: potency means the concentration at half of the fitted maximal effect
# Outline: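 Luminescence from HiBiT-tagged endogenous HLA-B*08:01 served as the MHC class I read-out. CRISPR-engineered C25cl48 human myoblasts received 4.0 ng/ml IFN-beta plus compound for 24 hrs, with an 11-point, 1:3 series topping at 46 uM final.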
# [2] = Primary qHTS for inhibitors of nuclear receptor binding SET domain protein 2 (NSD2) in an isogenic RCH-ACV NSD2 p.E1099K mutant (9B) (AID 1645876); further: nearly all actives have a fitted effect of over 70% in size; further: potency means the concentration at half of the fitted maximal effect
# [3] = biological target: Glutathione peroxidase 1 (Homo sapiens) (UniProt P07203); assay: Primary qHTS Assay for Inhibitors of Recombinant Selenoprotein Glutathione Peroxidase 1 (GPX1) (AID 1845191); further: nearly all actives have a fitted effect of over 65% in size
# Chain of Glutathione peroxidase 1 (Homo sapiens) (P07203 whole entry, looked up): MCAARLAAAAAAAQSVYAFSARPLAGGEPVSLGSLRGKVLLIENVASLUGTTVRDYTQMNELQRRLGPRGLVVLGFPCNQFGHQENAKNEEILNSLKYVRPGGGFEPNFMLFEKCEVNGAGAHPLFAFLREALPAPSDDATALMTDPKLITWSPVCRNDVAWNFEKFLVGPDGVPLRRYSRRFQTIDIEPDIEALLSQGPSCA
# Outline: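 Recombinant GPX1 (10 nM final) was preincubated with compound for 30 min at room temperature, then reacted with 1 mM GSH, 0.5 mM CHP, 0.5 mM NADPH and 100 nM glutathione reductase; NADPH fluorescence (340/450 nm) was read at 0 and 15 min.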
# [4] = biological target: Phospholipid hydroperoxide glutathione peroxidase GPX4 (Homo sapiens) (UniProt P36969); assay: Primary qHTS Assay for Inhibitors of Recombinant Selenoprotein Glutathione Peroxidase 4 (GPX4) (AID 1845192); conditions: outcome: dose series up to 50 µM unless noted; further: nearly all actives have a fitted effect of over 65% in size; further: potency means the concentration at half of the fitted maximal effect
# Chain of Phospholipid hydroperoxide glutathione peroxidase GPX4 (Homo sapiens) (P36969 whole entry, looked up): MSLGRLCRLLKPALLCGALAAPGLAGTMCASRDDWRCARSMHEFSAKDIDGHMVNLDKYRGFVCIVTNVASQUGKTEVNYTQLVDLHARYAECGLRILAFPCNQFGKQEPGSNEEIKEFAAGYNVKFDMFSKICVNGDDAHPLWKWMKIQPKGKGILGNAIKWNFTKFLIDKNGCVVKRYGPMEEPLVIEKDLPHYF
# Outline: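 GR-coupled readout: 100 nM GR, 1 mM GSH, 0.5 mM NADPH; NADPH fluorescence (ex 340/em 450 nm) read at t=0 and after 15 min RT. GPX4 200 nM, preincubated 30 min with compound; substrate 0.5 mM CHP.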
# [5] = qHTS drug screen for cell cycle checkpoint inhibitors in PARPi-resistant BRCA-mutant ovarian cancer cell lines. (AID 1963452; calls by dose curve; further: potency means the concentration at half of the fitted maximal effect); conditions: PEO1/OlaR viability, CellTiter-Glo luminescence, 96 h; for Z-AUC: stronger effect = lower value
# Outline: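 PEO1, PEO4 and PEO1/OlaR ovarian cancer cells, 600 per well, exposed 96 h at 37C to a dilution series. Viability read by CellTiter-Glo luminescence, normalized to DMSO and empty wells; activity summarized as Z-AUC.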
# [6] = measured here: PEO1 parental Z-AUC
SMILES,Potency [1],Potency [2],Potency [3],Potency [4],Potency [5],"Z-AUC [5, 6]",Z-AUC ([5]; measured here: PEO4 Z-AUC),Z-AUC [5]
CNCCCOc1cc(F)c(-c2c(Cl)nc3ncnn3c2N[C@@H](C)C(F)(F)F)c(F)c1,inactive,0.0661 µM (active),inactive,inactive,0.155 µM (active),-1.35,-1.7,
O=C(Nc1ccccc1)Nc1ccc(-c2ccc(C(=O)[C@@H]3CCC[C@H]3C(=O)O)cc2)cc1,inactive,inactive,inactive,12.8 µM (active),,0.577,0.797,1.01 (inactive)
C[C@@H](O)[C@@H](C)Oc1nc(Nc2ccc(S(=N)(=O)C3CC3)cc2)ncc1C(F)(F)F (some centres undefined),20.8 µM (active),,inactive,inactive,,-0.0707,-0.563,-1.04 (inactive)
CC(C)(c1ccc(OCC(O)CO)cc1)c1ccc(OCC(O)CCl)cc1 (centres undefined),inactive,,inactive,inactive,,0.733,1.22,1.33 (inactive)
CC(C)Oc1ccc(-c2nn([C@@H](C)c3oc4ccc(F)cc4c(=O)c3-c3cccc(F)c3)c3ncnc(N)c23)cc1F,inactive,,inactive,inactive,,-0.265,-0.0554,0.0255 (inactive)
Nc1cc(COc2c(Cl)cc(C[C@H](N)C(=O)O)cc2Cl)c2oc(-c3ccccc3)nc2c1,inactive,,inactive,inactive,,-0.255,-0.878,-1.13 (inactive)
CCOCOC[C@H](C[C@H](C)C(=O)NO)NC(=O)c1ccc(Oc2ccccc2)cc1,inactive,,inactive,inactive,,0.894,1.19,0.6 (inactive)
